Our source for the residual activity values is ChEMBL document CHEMBL2218924, “A broad activity screen in support of a chemogenomic map for kinase signalling research and drug discovery” (Biochem J, 2013).

The first experiment deals with Ribosomal protein S6 kinase alpha-1 (Homo sapiens) (UniProt Q15418). Particulars: at 1 µM.
Ribosomal protein S6 kinase alpha-1 (Homo sapiens), sequence (Q15418 whole entry): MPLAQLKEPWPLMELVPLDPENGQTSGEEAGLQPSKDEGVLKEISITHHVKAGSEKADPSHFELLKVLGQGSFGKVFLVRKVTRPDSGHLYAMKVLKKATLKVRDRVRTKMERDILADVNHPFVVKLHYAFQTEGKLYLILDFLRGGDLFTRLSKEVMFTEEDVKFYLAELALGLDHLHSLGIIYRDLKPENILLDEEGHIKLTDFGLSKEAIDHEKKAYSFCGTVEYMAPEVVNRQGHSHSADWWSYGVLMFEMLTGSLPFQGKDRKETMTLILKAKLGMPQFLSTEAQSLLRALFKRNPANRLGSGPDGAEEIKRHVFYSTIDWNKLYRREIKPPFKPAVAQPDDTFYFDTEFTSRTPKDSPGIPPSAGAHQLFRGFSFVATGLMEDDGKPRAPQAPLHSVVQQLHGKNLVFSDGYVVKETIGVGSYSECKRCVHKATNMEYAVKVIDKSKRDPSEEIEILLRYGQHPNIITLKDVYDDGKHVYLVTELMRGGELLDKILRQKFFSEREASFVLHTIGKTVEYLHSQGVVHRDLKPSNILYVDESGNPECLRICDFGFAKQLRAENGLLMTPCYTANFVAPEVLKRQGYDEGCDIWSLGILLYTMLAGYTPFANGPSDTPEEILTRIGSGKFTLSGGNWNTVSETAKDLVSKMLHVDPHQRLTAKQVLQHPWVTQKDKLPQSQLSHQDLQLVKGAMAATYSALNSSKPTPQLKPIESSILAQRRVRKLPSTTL
As a reminder, the residual activity is the signal under treatment as a percentage of the control signal. On to `O=C1NC(=O)/C(=C\c2ccc3nccnc3c2)S1`, for which the residual activity was determined as 112%.
Same read-out and setting: in the case of `Cc1nc2cc3nc(-c4cccs4)cnc3cc2n1C` it was 115%.
On the same count and under the same terms, next, `COc1cc2ncnc(Nc3ccc(O)c(Br)c3)c2cc1OC`: 92%.
Still for that read-out and setting: next, `CCC(=O)Nc1ccc2ncnc(Nc3cccc(Br)c3)c2c1`: 119%; `Cn1cnc2cc3c(Nc4cccc(Br)c4)ncnc3cc21`: 97%.
For the compound `Cc1cc(Nc2nc(-c3ccccc3)nc3ccccc23)n[nH]1`, the residual activity came out at 51%.
Take `O=C1Nc2cc(Br)ccc2/C1=C1/Nc2ccccc2/C1=N\O`: the residual activity came out at 72%.
The same measure, in the same setting: in the case of `CCN(CC)CCCCN1c2ccccc2Oc2ccc(Cl)cc21` it was 110%.
On the same count and under the same terms, in the case of `Nc1nc(Nc2ccc(S(N)(=O)=O)cc2)nn1C(=S)Nc1c(F)cccc1F` it was 4%; in that of `CN(C)CCCn1cc(C2=C(c3c[nH]c4ccccc34)C(=O)NC2=O)c2ccccc21`, 15%; in that of `N#CC(C#N)=C(N)/C(C#N)=C/c1ccc(O)cc1`, 94%.
`COc1ccc(C(=O)Nc2sc3c(c2C(N)=O)CCCC3)cc1OC`: the residual activity worked out at 99%.
As to `CCN(CC)C(=O)c1ccc(Nc2nc(OCC3CCCCC3)c3nc[nH]c3n2)cc1`, the residual activity is 58%.
For the compound `Cc1ccc(NC2=CC(=O)c3sc(C)nc3C2=O)cc1`, the residual activity stood at 104%.
For `COc1cc2ncnc(N3CCN(C(=O)Nc4ccc(Oc5ccccc5)cc4)CC3)c2cc1OC`, the residual activity stood at 93%.
Turning to `Nc1n[nH]c2nnc(-c3c(-c4ccccc4)nn4ccccc34)cc12`, the residual activity stood at 108%.
Regarding `O=C1Nc2ccccc2/C1=C1/Nc2ccccc2/C1=N\OCCC(O)CO` (stereo not drawn), the residual activity was found to be 18%.
Same read-out and setting: next, `Ic1cccc(CSc2nnc(-c3ccncc3)o2)c1`: 55%; `O=c1cc(-c2cccc3c2Sc2ccccc2S3)oc(N2CCOCC2)c1`: 87%; `COc1ccc(CNc2nc(N(CCO)CCO)nc3c2ncn3C(C)C)cc1`: 90%.
With `COc1cccc(-c2cc(=O)c3ccccc3o2)c1N`, the residual activity was 91%.
On the same count and under the same terms, next, `NC(=O)c1ccc2[nH]c(-c3ccc(Oc4ccc(Cl)cc4)cc3)nc2c1`: 91%; `CNc1cc2c(Nc3cccc(Br)c3)ncnc2cn1`: 115%.
The same measure, in the same setting: next, `O=C(Nc1cccc(Nc2cc(Nc3cccc(C(F)(F)F)c3)ncn2)c1)C1CC1`: 105%; `Cc1nc(-c2ccccc2)c(-c2ccncc2)o1`: 88%; `c1ccc(-c2n[nH]c3c2oc2ccccc23)cc1`: 97%.

The target is the same in a further experiment. Particulars: at 10 µM.
Take `O=C1NC(=O)/C(=C\c2ccc3nccnc3c2)S1`: the residual activity was determined as 83%.
Consider `Cc1nc2cc3nc(-c4cccs4)cnc3cc2n1C`, for which the residual activity stood at 89%.
On the same count and under the same terms, next, `c1ccc2c(-c3ccncc3)c[nH]c2c1`: 67%; `COc1cc2ncnc(Nc3ccc(O)c(Br)c3)c2cc1OC`: 45%.
The same measure, in the same setting: in the case of `CCC(=O)Nc1ccc2ncnc(Nc3cccc(Br)c3)c2c1` it was 84%; in that of `Cn1cnc2cc3c(Nc4cccc(Br)c4)ncnc3cc21`, 92%.
Take `Cc1cc(Nc2nc(-c3ccccc3)nc3ccccc23)n[nH]1`: the residual activity was 15%.
Turning to `O=C1Nc2cc(Br)ccc2/C1=C1/Nc2ccccc2/C1=N\O`, the residual activity came to 73%.
`CCN(CC)CCCCN1c2ccccc2Oc2ccc(Cl)cc21`: the residual activity is 117%.
Same read-out and setting: in the case of `Cn1nc2c3c(cccc31)C(=O)c1ccccc1-2` it was 93%.
The same measure, in the same setting: next, `COc1cc2ncnc(Nc3ccc(NC(=O)c4ccccc4)cc3)c2cc1OC`: 75%.
Same read-out and setting: next, `Nc1nc(Nc2ccc(S(N)(=O)=O)cc2)nn1C(=S)Nc1c(F)cccc1F`: 3%.
As to `CN(C)CCCn1cc(C2=C(c3c[nH]c4ccccc34)C(=O)NC2=O)c2ccccc21`, the residual activity worked out at 2%.
`N#CC(C#N)=C(N)/C(C#N)=C/c1ccc(O)cc1`: the residual activity turned out to be 78%.
Regarding `C[C@@H](N)[C@H]1CC[C@H](C(=O)Nc2ccncc2)CC1`, the residual activity came to 48%.
Same read-out and setting: in the case of `CC(=O)c1ccc(N2CCOCC2)cc1O` it was 110%.
Same read-out and setting: next, `COc1ccc(C(=O)Nc2sc3c(c2C(N)=O)CCCC3)cc1OC`: 103%; `CCN(CC)C(=O)c1ccc(Nc2nc(OCC3CCCCC3)c3nc[nH]c3n2)cc1`: 7%.
On the same count and under the same terms, in the case of `Cc1ccc(NC2=CC(=O)c3sc(C)nc3C2=O)cc1` it was 78%.
For the compound `COc1cc2ncnc(N3CCN(C(=O)Nc4ccc(Oc5ccccc5)cc4)CC3)c2cc1OC`, the residual activity worked out at 118%.
The same measure, in the same setting: next, `Nc1n[nH]c2nnc(-c3c(-c4ccccc4)nn4ccccc34)cc12`: 93%; `O=C1Nc2ccccc2/C1=C1/Nc2ccccc2/C1=N\OCCC(O)CO` (stereo not drawn): 12%.
For `Ic1cccc(CSc2nnc(-c3ccncc3)o2)c1`, the residual activity came out at 46%.
Consider `O=c1cc(-c2cccc3c2Sc2ccccc2S3)oc(N2CCOCC2)c1`, for which the residual activity worked out at 94%.
For the compound `COc1ccc(CNc2nc(N(CCO)CCO)nc3c2ncn3C(C)C)cc1`, the residual activity was 59%.
Same read-out and setting: next, `COc1cccc(-c2cc(=O)c3ccccc3o2)c1N`: 81%.
The same measure, in the same setting: in the case of `NC(=O)c1ccc2[nH]c(-c3ccc(Oc4ccc(Cl)cc4)cc3)nc2c1` it was 67%.
